From PubChem BioAssay
Sa growth 42C: blocks Staphylococcus aureus growth. S. aureus RN4220 growth, OD600, 20 h, 42 °C; hits give low values. relative growth, % (no concentration beside the values). actives 0.53% (n = 170,000). AID 720641;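 active = relative growth at most 50% at the other temperature and 20+ points below 30 °C, or under 10% at both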
HCMV NEC inh: inhibitors of HCMV UL50-UL53 nuclear egress complex interaction; inhibition, % (concentration not given with the values); HTRF UL50-UL53 interaction, normalized percent inhibition; actives 0.15% (n = 190,000); in the data active = inhibition above about 27%, passing the limit was not always enough
S aureus helic: S. aureus DNA helicase inhibition | purified S. aureus helicase, fluorescence unwinding assay | inhibition, % (concentration not given with the values) | actives 0.05% (n = 120,000) | AID 485395; in the data active = inhibition above about 25%, passing the limit was not always enough;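 note: 0% = mean of negative control wells and 100% = mean of positive control wells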
* hit, by the source's call; ! = repeats disagree. Many of the other results were omitted from the sample, so hits are more common in it than they were.

For CC(NC(=O)Nc1cccc(C(F)(F)F)c1)c1nc2ccccc2[nH]1 (stereo unspecified) the results were Sa growth 42C 0.5*, HCMV NEC inh -12.0 and S aureus helic -6.0.
`Cc1cc(=S)nc(C(C)C)[nH]1` gave Sa growth 42C 27.7*, HCMV NEC inh -1.4 and S aureus helic -6.0.
Screening O=C1c2ccccc2C(=O)c2c1cccc2-c1cccc2c1C(=O)c1ccccc1C2=O returned HCMV NEC inh -5.2.
Screening CC(=O)NCCc1csc(-c2ccc(Cl)cc2)n1 returned HCMV NEC inh -41.8.
CN1C=C/C(=C\c2cc[n+](C)c3ccccc23)c2ccccc21 was read as Sa growth 42C 0.6* and S aureus helic 86.0*.
Screening COC(NC(=O)c1ccccc1)c1ccccc1 (stereo unspecified) returned Sa growth 42C 86.7, HCMV NEC inh 14.7 and S aureus helic 8.0.
For CCc1ccc2nc(Nc3nc4ccccc4c(=O)[nH]3)nc(C)c2c1 the results were Sa growth 42C 103.1 and S aureus helic -1.0.
For O=C(NC(=O)c1ccccc1O)c1cccs1 the results were Sa growth 42C 130.6 and HCMV NEC inh -19.8.
`CCc1nc(-c2ccc(C(=O)NCC(=O)NC3CCCC3)cc2)no1` gave HCMV NEC inh -37.6.
For Cc1ccc(Cc2c[nH]c(=S)s2)cc1 the results were Sa growth 42C 22.9*, HCMV NEC inh 3.6 and S aureus helic 9.0.
O=C(Cn1nc2c3ccccc3ncn2c1=O)NC1CCCC1 was read as HCMV NEC inh -20.0.
For CSCc1nnc(NC(=O)c2ccc(S(=O)(=O)N(C)Cc3ccccc3)cc2)o1 the results were Sa growth 42C 2.4*, HCMV NEC inh -32.6 and S aureus helic 6.0.
For CCOc1ccc(-c2nnc3sc(-c4cccnc4)nn23)cc1 the results were HCMV NEC inh 2.9.
For NC(=NCCCCCCN=C(N)/N=C(\N)Nc1ccc(Cl)cc1)/N=C(\N)Nc1ccc(Cl)cc1 the results were Sa growth 42C -0.8* and HCMV NEC inh -13.2.
For O=C(CSCc1ccc(F)cc1)Nc1cccc2nsnc12 the results were HCMV NEC inh -32.9.
For CCOC(=O)c1sc(N2C(=O)c3ccccc3C2=O)c(C#N)c1C the results were Sa growth 42C 104.6, HCMV NEC inh -5.2 and S aureus helic 22.0.
Screening CC(C)(C)c1ccc(C(=O)N2CCc3cc4ccccc4nc32)cc1 returned HCMV NEC inh -17.2.
Cc1ccc(C(O)CN=Cc2c(O)ccc3ccccc23)cn1 (stereo unspecified) was read as Sa growth 42C 102.8, HCMV NEC inh 61.8* and S aureus helic -21.0.
Cc1cc2nc(C(=O)Nc3ccc(F)cc3)c(=O)n(C)c2cc1C was read as HCMV NEC inh -37.8.
O=C1NC(c2cccc(F)c2)c2c1n[nH]c2-c1cccs1 (stereo unspecified) was read as Sa growth 42C 79.5, HCMV NEC inh -25.7 and S aureus helic -24.0.
Screening Cc1ccc(/C(C#N)=C\c2ccco2)cc1 returned Sa growth 42C 41.8*, HCMV NEC inh -17.3 and S aureus helic -1.0.
`CN(C)CCOc1ccc(C(=C(CCCl)c2ccccc2)c2ccccc2)cc1` gave HCMV NEC inh -3.1.
For O=C(O)Nc1cc(Cl)cc(Cl)c1 the results were Sa growth 42C -0.4*, HCMV NEC inh -0.3 and S aureus helic 4.0.
`O=C(CCn1ccnc1)OCc1ccccc1` gave Sa growth 42C 106.1, HCMV NEC inh 3.5 and S aureus helic 17.0.
NC(=NCCCCCCN=C(N)N=C(N)Nc1ccc(Cl)cc1)N=C(N)Nc1ccc(Cl)cc1 was read as HCMV NEC inh 4.3.
Screening COc1ccc(-c2nc(SCC(=O)NCc3ccccc3)c3c(=O)n(C)c(=O)n(C)c3n2)cc1 returned Sa growth 42C 84.4, HCMV NEC inh 1.2 and S aureus helic 6.0.
For N#C/C(=C/c1ccc(Br)o1)c1ccc(C(=O)O)cc1 the results were Sa growth 42C 124.0, HCMV NEC inh -81.4 and S aureus helic 1.0.
